Laboratory results reported in PubChem BioAssay AID1159580 (chemical genetic matrix, 2015).
Several values for one entry are separate records, joined by “and”; a condition that tells them apart may be missing. Equal values may be shown once. Among all 5,500 compounds or so, about 2,000 (36%) were called active. Not shown: some 18% with an inconclusive outcome. No stated cut-off is given here; in the data, active means normalized growth mostly below about 0.91 (no sharp cut-off); inconclusive means no clear call, values can overlap the other calls; inactive means mostly above about 0.92. This is one part of the list.

Assay: chemical genetic growth profiling, strain panel (AID 1159580);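 further: tested at 20 µM; growth read once vehicle control cultures reached saturation at 30 °C; 1 = growth at the plate median or of vehicle wells; lower values mean less growth of the strain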
Settings: S. cerevisiae deletion strains, growth OD

Measured: normalized growth

COP(N)(=O)SC (configuration not stated)
inactive: locus YAL013W, strain DEP1, active compounds read low 1 | locus YAL021C, strain ccr4, active compounds read low 0.981 | locus YAL026C, strain drs2, active compounds read low 1.01 | locus YAL030W, strain snc1, active compounds read low 1 | locus YBL061C, strain skt5, active compounds read low 1.01 | locus YBR009C, strain hhf1, active compounds read low 1.02 | locus YBR021W, strain FUR4, active compounds read low 1.01 | locus YBR023C, strain chs3, active compounds read low 1.01 | locus YBR171W, strain sec66, active compounds read low 1 | locus YBR229C, strain ROT2, active compounds read low 0.978 | locus YBR231C, strain swc5, active compounds read low 1.01 | locus YBR279W, strain paf1, active compounds read low 1.01 | locus YCL011C, strain gbp2, active compounds read low 1 | locus YCL016C, strain dcc1, active compounds read low 1 | locus YCL029C, strain bik1, active compounds read low 1.01 | locus YCL061C, strain MRC1, active compounds read low 0.997 | locus YCL069W, strain vba3, active compounds read low 1 | locus YCR088W, strain abp1, active compounds read low 1 | locus YDL005C, strain med2, active compounds read low 1 | locus YDL035C, strain GPR1, active compounds read low 1.01 | locus YDL040C, strain nat1, active compounds read low 1.01 | locus YDL074C, strain BRE1, active compounds read low 0.993 | locus YDL101C, strain DUN1, active compounds read low 0.978 | locus YDL134C, strain PPH21, active compounds read low 1.01 | locus YDL185W, strain tfp1, active compounds read low 1.01 | locus YDL192W, strain arf1, active compounds read low 1.01 | locus YDR001C, strain nth1, active compounds read low 0.994 | locus YDR069C, strain doa4, active compounds read low 1.01 | locus YDR101C, strain arx1, active compounds read low 1 | locus YDR137W, strain rgp1, active compounds read low 1.01 | locus YDR150W, strain NUM1, active compounds read low 0.987 | locus YDR159W, strain sac3, active compounds read low 1.02 | locus YDR162C, strain NBP2, active compounds read low 0.993 | locus YDR195W, strain ref2 0.999 | locus YDR297W, strain sur2, active compounds read low 1 | locus YDR318W, strain mcm21, active compounds read low 1.01 | locus YDR334W, strain swr1, active compounds read low 1 | locus YDR335W, strain msn5, active compounds read low 0.998 | locus YDR388W, active compounds read low 1.01 | locus YDR392W, strain spt3, active compounds read low 1.01 | locus YDR502C, strain sam2, active compounds read low 1.01 | locus YEL003W, strain gim4, active compounds read low 1 | locus YEL037C, strain rad23, active compounds read low 0.998 | locus YEL061C, strain CIN8 (second series), active compounds read low 1.01 | locus YEL061C, strain CIN8, active compounds read low 1 | locus YER015W, strain faa2, active compounds read low 1.01 | locus YER016W, strain bim1, active compounds read low 1.01 | locus YER110C, active compounds read low 1.01 | locus YER111C, strain swi4, active compounds read low 1.01 | locus YER155C, strain BEM2 (second series), active compounds read low 1.02 | locus YER155C, strain BEM2, active compounds read low 0.98 | locus YER167W, strain BCK2, active compounds read low 1 | locus YFR010W, strain ubp6, active compounds read low 0.994 | locus YGL078C, strain dbp3, active compounds read low 1.01 | locus YGL086W, strain mad1, active compounds read low 1.01 | locus YGL167C, strain pmr1, active compounds read low 1.01 | locus YGL173C, strain kem1, active compounds read low 1.02 | locus YGL227W, strain vid30, active compounds read low 1.01 | locus YGL240W, strain doc1, active compounds read low 1.02 | locus YGL248W, strain PDE1, active compounds read low 1.01 | locus YGL253W, strain hxk2, active compounds read low 0.997 | locus YGR078C, strain PAC10, active compounds read low 0.997 | locus YGR135W, strain pre9, active compounds read low 0.999 | locus YGR229C, strain SMI1, active compounds read low 1 | locus YGR252W, strain gcn5, active compounds read low 1.02 | locus YHR013C, strain ard1, active compounds read low 0.994 | locus YHR027C, strain rpn1, active compounds read low 1 | locus YHR030C, strain SLT2, active compounds read low 0.986 and 1.05 | locus YHR079C, strain IRE1 (second series), active compounds read low 1.02 | locus YHR079C, strain IRE1, active compounds read low 1.07 | locus YHR094C, strain hxt1, active compounds read low 1.01 | locus YHR129C, strain ARP1, active compounds read low 0.998 | locus YHR142W, strain chs7, active compounds read low 0.982 | locus YHR200W, strain rpn10, active compounds read low 1.01 | locus YIL066C, strain RNR3, active compounds read low 1.03 | locus YIL073C, strain SPO22, active compounds read low 1.06 | locus YIL125W, strain kgd1, active compounds read low 1 | locus YIR030C, strain dcg1, active compounds read low 1.01 | locus YJL092W, strain hpr5, active compounds read low 0.998 | locus YJL095W, strain BCK1 (second series), active compounds read low 1.01 | locus YJL095W, strain BCK1, active compounds read low 0.99 and 1.03 | locus YJL115W, strain asf1, active compounds read low 1 | locus YJL129C, strain trk1, active compounds read low 0.993 | locus YJL134W, strain LCB3, active compounds read low 1 | locus YJL154C, strain vps35, active compounds read low 0.998 | locus YJL164C, strain tpk1, active compounds read low 1 | locus YJL166W, strain qcr8, active compounds read low 1.01 | locus YJL168C, strain set2, active compounds read low 1.01 | locus YJL187C, strain SWE1 (second series), active compounds read low 1.01 | locus YJL187C, strain SWE1, active compounds read low 1.01 | locus YJR043C, strain POL32, active compounds read low 1.02 | locus YJR066W, strain TOR1, active compounds read low 0.985
